Only a selection was taken, and hits are over-represented in it overall.
GIRK2 act: opens human GIRK2 potassium channels; HEK293-GIRK2 thallium flux, Thallos fluorescence, MPD; calls only for hits at 25 µM; 0.05% of 63,000 active; AID 1259325; call rule not given here
* hit, by the source's call; i = inactive; + = active, no number.

SMILES	GIRK2 act
COc1ccccc1-n1nnc(C(=O)NCC2COCCO2)c1-c1ccccn1 (centres undefined)	i
COC(=O)c1ccc2c(=O)n(-c3cc(C)cc(C)c3)c(N3CCSC3)nc2c1	i
CC(C)(C)S(=O)(=O)c1ccc(N2CCN(Cc3ccc4c(c3)OCO4)CC2)nn1	i
O=C(NCc1nc(-c2ccccc2)no1)c1ccc(OCc2nc(C3CC3)cs2)cc1	i
Cc1nc2ccc(NC(=O)CCS(=O)(=O)Cc3ccccc3)cc2s1	i
O=C(c1ccc(=O)[nH]c1)N1CCN(Cc2nc3ccccc3[nH]2)CC1	i
O=C(Cn1nc(-c2cccs2)ccc1=O)N1CCC(Cc2ccccc2)CC1	i
CN1CCN(c2ncc(NC(=O)Nc3ccc(Cl)c(C(F)(F)F)c3)cn2)CC1	+
O=C(N1CCCSCC1CN1CCCC1)C1(c2ccccc2)CCOCC1 (centres undefined)	i
Cn1nc(CNC(=O)c2ccccc2F)cc1-c1ccco1	i
CN(C)CCN(C(=O)c1ccco1)c1nc2c(S(C)(=O)=O)cccc2s1	i
COc1ccc(C(=O)Oc2ccc3c(=O)c(-c4ccccc4OC)coc3c2)cc1	i
CCCS(=O)(=O)N1CCCc2ccc(NC(=O)NCc3cccc4ccccc34)cc21	i
CCn1c(=O)c2c(nc3n(-c4cc(OC)ccc4OC)c(-c4ccccc4)cn23)n(C)c1=O	+
CSc1ccccc1NC(=O)C(=O)NCC1(CO)CC1	i
Cn1nnnc1SCC(=O)Nc1cc(OCc2ccc3c(c2)OCO3)ncn1	i
c1cnc(-c2nc(-c3ccc4c(c3)OCO4)no2)cn1	i
Cc1csc(NC(=O)c2nnn(-c3ccccc3Cl)c2-c2ccccn2)n1	+
COc1cccc(CNC(=O)Cn2c(C)cc(C)c(S(=O)(=O)c3ccc(C)cc3)c2=O)c1OC	i
COc1ccc(C(=O)NCCCS(=O)(=O)N2CCN(c3ncccn3)CC2)cc1OC	i
CCCCOc1ccc(C2CC3C4NN=C(SCC(=O)Nc5ccccc5F)N4C=CN3N2)cc1 (centres undefined)	i
O=C(CCc1csc2nc(C3CC3)cn12)N1CCN(c2ccc(C(F)(F)F)cn2)CC1	i
Cc1cc(S(=O)(=O)N2CCCSCC2CN(C)C)c(Cl)cc1Cl (centres undefined)	i

High-throughput results as filed in PubChem.
